Data on 42 sequences can be found in the supplement of paper PMC3545927.

The list shows a part of the results. The hit rate among all sequences tested is not known here.

This experiment concerns the target furin, P09958. Put plainly: furin cleavage Z-score vs untreated control; higher = more cleavage, active = 3.5 or more, inactive = 1 or less, 8 variable residues between constant flanks. A digest of the protocol: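 Read counts from sequencing released DNA gave abundance for each bead-bound 8-mer peptide–cDNA fusion cut by purified furin over 7.5, 15 or 30 min. The cleavage Z-score compares log counts with furin-free reactions after lowess adjustment and median absolute deviation scaling.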
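Further: purified furin at 1:10 enzyme:substrate in 50 mM HEPES pH 7.5.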

furin, P09958, sequence (P09958 whole entry, the tested form may be a part): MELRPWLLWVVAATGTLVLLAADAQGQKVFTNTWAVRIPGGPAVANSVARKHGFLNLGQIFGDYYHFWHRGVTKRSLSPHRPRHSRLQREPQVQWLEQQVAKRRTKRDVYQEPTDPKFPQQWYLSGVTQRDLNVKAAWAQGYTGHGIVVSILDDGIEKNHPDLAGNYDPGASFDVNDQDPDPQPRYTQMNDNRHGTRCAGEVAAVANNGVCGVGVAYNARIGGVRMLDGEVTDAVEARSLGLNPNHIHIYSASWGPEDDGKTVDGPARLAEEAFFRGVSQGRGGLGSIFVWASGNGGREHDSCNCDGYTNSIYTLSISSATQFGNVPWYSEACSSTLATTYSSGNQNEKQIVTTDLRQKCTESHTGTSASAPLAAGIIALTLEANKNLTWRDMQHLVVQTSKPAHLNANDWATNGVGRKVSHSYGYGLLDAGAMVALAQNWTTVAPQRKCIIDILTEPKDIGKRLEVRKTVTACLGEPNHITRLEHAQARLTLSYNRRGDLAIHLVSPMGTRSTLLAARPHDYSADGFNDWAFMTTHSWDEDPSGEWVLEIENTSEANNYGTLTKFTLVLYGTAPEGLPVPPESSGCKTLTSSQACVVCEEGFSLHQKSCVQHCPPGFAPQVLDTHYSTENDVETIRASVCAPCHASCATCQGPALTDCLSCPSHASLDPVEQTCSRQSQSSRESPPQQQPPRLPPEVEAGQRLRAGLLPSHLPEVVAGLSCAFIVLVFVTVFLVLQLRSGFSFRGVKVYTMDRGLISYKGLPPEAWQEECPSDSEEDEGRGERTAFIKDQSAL

B1: HC2141 (peptide)
chain: CAENVVCCSMAGNASASA
With B1, the “furin cleavage Z-score” value is -0.000681 (inactive) (7.5 min), -0.718 (inactive) (15 min) and 1.03 (30 min).

B2: FS-1452 (peptide)
chain: CAEPSRLVREAGNASASA
As for B2, the “furin cleavage Z-score” value is, setting by setting: (7.5 min) 3.98 (active); (15 min) 5.86 (active); (30 min) 4.45 (active).

B3: HC1009 (peptide)
chain: CADREVLYREAGNASASA
On to B3, for which the “furin cleavage Z-score” value reads like this: (7.5 min) 1.17; (15 min) 0.738 (inactive); (30 min) 0.787 (inactive).

B4: FS-3185 (peptide)
chain: CARCRRLVREAGNASASA
For B4, the “furin cleavage Z-score” value is 8.42 (active) (7.5 min), 9.96 (active) (15 min) and 8.44 (active) (30 min).

B5: FS-1887 (peptide)
chain: CARCRRQFQEAGNASASA
Turning to B5, the “furin cleavage Z-score” value is 0.189 (inactive) (7.5 min), 1.16 (15 min) and 1.9 (30 min).

B6: FS-2288 (peptide)
chain: CARQCRSSQGAGNASASA
As for B6, the “furin cleavage Z-score” value reads like this: (7.5 min) 1.61; (15 min) 0.149 (inactive); (30 min) 1.21.

B7: FS-2437 (peptide)
chain: CARPKRYNSGAGNASASA
On to B7, for which the “furin cleavage Z-score” value by setting is: (7.5 min) 0.95 (inactive); (15 min) 0.51 (inactive); (30 min) 1.14.

B8: FS-2999 (peptide)
chain: CARLVRESSGAGNASASA
Take B8: the “furin cleavage Z-score” value (7.5 min) was -0.00522 (inactive), the “furin cleavage Z-score” value (15 min) was determined as 1.39 and the “furin cleavage Z-score” value (30 min) was 1.91.

B9: FS-3176 (peptide)
chain: CARWKRDSSGAGNASASA
Consider B9, for which the “furin cleavage Z-score” value (7.5 min) is 10.7 (active), the “furin cleavage Z-score” value (15 min) is 12 (active) and the “furin cleavage Z-score” value (30 min) was 10.2 (active).

B10: FS-2906 (peptide)
chain: CARDSRSSGGAGNASASA
For B10, the “furin cleavage Z-score” value reads like this: (7.5 min) -0.675 (inactive); (15 min) -1.21 (inactive); (30 min) -0.52 (inactive).

B11: FS-2338 (peptide)
chain: CARIKRDSQGAGNASASA
B11: the “furin cleavage Z-score” value was 12.5 (active) (7.5 min), 13.5 (active) (15 min) and 10.5 (active) (30 min).

B12: HC908 (peptide)
chain: CAKPGIYRFVAGNASASA
For B12, the “furin cleavage Z-score” value reads like this: (7.5 min) 1.16; (15 min) -1.32 (inactive); (30 min) 2.33.

B13: HC1108 (peptide)
chain: CAGVVCAAILAGNASASA
With B13, the “furin cleavage Z-score” value (7.5 min) was 0.833 (inactive), the “furin cleavage Z-score” value (15 min) was found to be 1.01 and the “furin cleavage Z-score” value (30 min) came to 1.2.

B14: HC886 (peptide)
chain: CAVIDCNTCVAGNASASA
In the case of B14, the “furin cleavage Z-score” value is, setting by setting: (7.5 min) -1.17 (inactive); (15 min) -0.722 (inactive); (30 min) -1.34 (inactive).

B15: HC400 (peptide)
chain: CAGPDQRPYCAGNASASA
For B15, the “furin cleavage Z-score” value by setting is: (7.5 min) 0.515 (inactive); (15 min) 0.00682 (inactive); (30 min) 0.075 (inactive).

B16: FS-1381 (peptide)
chain: CAPGRRRRRTAGNASASA
Take B16: the “furin cleavage Z-score” value reads like this: (7.5 min) 7.92 (active); (15 min) 8.84 (active); (30 min) 6.67 (active).

B17: FS-1250 (peptide)
chain: CAQPRRHRRPAGNASASA
Regarding B17, the “furin cleavage Z-score” value (7.5 min) is 0.282 (inactive), the “furin cleavage Z-score” value (15 min) came to 1.35 and the “furin cleavage Z-score” value (30 min) was 0.113 (inactive).

B18: HC878 (peptide)
chain: CAVATDALMTAGNASASA
Consider B18, for which the “furin cleavage Z-score” value by setting is: (7.5 min) -0.06 (inactive); (15 min) -0.775 (inactive); (30 min) 0.231 (inactive).

B19: FS-387 (peptide)
chain: CAVGRRYRRTAGNASASA
In the case of B19, the “furin cleavage Z-score” value is 11.6 (active) (7.5 min), 9.35 (active) (15 min) and 8.06 (active) (30 min).

B20: FS-1432 (peptide)
chain: CAVPQRHRRTAGNASASA
Consider B20, for which the “furin cleavage Z-score” value was 10.8 (active) (7.5 min), 9.86 (active) (15 min) and 9.48 (active) (30 min).

B21: FS-2936 (peptide)
chain: CARGRREARRAGNASASA
For the sequence B21, the “furin cleavage Z-score” value was 6.61 (active) (7.5 min), 7.38 (active) (15 min) and 6.43 (active) (30 min).

B22: HC962 (peptide)
chain: CASWDQMWKCAGNASASA
On to B22, for which the “furin cleavage Z-score” value is 1.5 (7.5 min), -0.918 (inactive) (15 min) and -0.53 (inactive) (30 min).

B23: HC1378 (peptide)
chain: CAAAEEQKLPAGNASASA
Turning to B23, the “furin cleavage Z-score” value by setting is: (7.5 min) -1.36 (inactive); (15 min) -0.838 (inactive); (30 min) -1.05 (inactive).

B24: HC1118 (peptide)
chain: CAWMNRLIAFAGNASASA
Take B24: the “furin cleavage Z-score” value reads like this: (7.5 min) 0.154 (inactive); (15 min) 0.647 (inactive); (30 min) 1.16.

B25: HC2315 (peptide)
chain: CAHVPCHRPSAGNASASA
For B25, the “furin cleavage Z-score” value (7.5 min) worked out at 1.79, the “furin cleavage Z-score” value (15 min) is 0.404 (inactive) and the “furin cleavage Z-score” value (30 min) was 0.971 (inactive).

B26: HC1701 (peptide)
chain: CAMNECSQHLAGNASASA
For the sequence B26, the “furin cleavage Z-score” value reads like this: (7.5 min) -0.476 (inactive); (15 min) 0.465 (inactive); (30 min) 1.3.

B27: HC2136 (peptide)
chain: CAEGVVCCSMAGNASASA
As to B27, the “furin cleavage Z-score” value runs as follows: (7.5 min) 0.615 (inactive); (15 min) 1.53; (30 min) -0.0256 (inactive).

B28: HC1010 (peptide)
chain: CAEVLYREFDAGNASASA
Turning to B28, the “furin cleavage Z-score” value runs as follows: (7.5 min) -0.000681 (inactive); (15 min) -0.163 (inactive); (30 min) -0.163 (inactive).

B29: FS-1398 (peptide)
chain: CARGRRKKKCAGNASASA
In the case of B29, the “furin cleavage Z-score” value (7.5 min) was 0.559 (inactive), the “furin cleavage Z-score” value (15 min) was 2.05 and the “furin cleavage Z-score” value (30 min) is 2.1.

B30: FS-1399 (peptide)
chain: CARGRRRRRTAGNASASA
As for B30, the “furin cleavage Z-score” value runs as follows: (7.5 min) 6.1 (active); (15 min) 5.39 (active); (30 min) 6 (active).

B31: HC769 (peptide)
chain: CAPVVPQSFQAGNASASA
On to B31, for which the “furin cleavage Z-score” value is 0.521 (inactive) (7.5 min), -0.599 (inactive) (15 min) and -1.31 (inactive) (30 min).

B32: FS-2532 (peptide)
chain: CARVKRPQLMAGNASASA
For B32, the “furin cleavage Z-score” value (7.5 min) was 1.35, the “furin cleavage Z-score” value (15 min) is -0.179 (inactive) and the “furin cleavage Z-score” value (30 min) is -0.384 (inactive).

B33: FS-2197 (peptide)
chain: CARVKRRADPAGNASASA
With B33, the “furin cleavage Z-score” value (7.5 min) was 8.92 (active), the “furin cleavage Z-score” value (15 min) was 9.27 (active) and the “furin cleavage Z-score” value (30 min) is 8.27 (active).

B34: FS-2243 (peptide)
chain: CARVKRYRQSAGNASASA
Consider B34, for which the “furin cleavage Z-score” value by setting is: (7.5 min) 3.13; (15 min) 4.29 (active); (30 min) 5.21 (active).

B35: FS-2318 (peptide)
chain: CARVKRRLLMAGNASASA
Turning to B35, the “furin cleavage Z-score” value (7.5 min) worked out at 1.78, the “furin cleavage Z-score” value (15 min) was determined as 2.84 and the “furin cleavage Z-score” value (30 min) was 5.21 (active).

B36: FS-1865 (peptide)
chain: CARQKRREERAGNASASA
Turning to B36, the “furin cleavage Z-score” value reads like this: (7.5 min) -0.0741 (inactive); (15 min) 1.57; (30 min) 0.905 (inactive).

B37: FS-1864 (peptide)
chain: CARQKRRAKPAGNASASA
Consider B37, for which the “furin cleavage Z-score” value by setting is: (7.5 min) 5.33 (active); (15 min) 6.71 (active); (30 min) 6.66 (active).

B38: FS-2619 (peptide)
chain: CARVKRVSHSAGNASASA
Turning to B38, the “furin cleavage Z-score” value is -0.25 (inactive) (7.5 min), 0.383 (inactive) (15 min) and 1.16 (30 min).

B39: FS-2290 (peptide)
chain: CARQKRNKIPAGNASASA
Turning to B39, the “furin cleavage Z-score” value by setting is: (7.5 min) 0.00727 (inactive); (15 min) -0.821 (inactive); (30 min) 0.672 (inactive).

B40: HC2402 (peptide)
chain: CAEVPCHRQSAGNASASA
Take B40: the “furin cleavage Z-score” value (7.5 min) was 0.566 (inactive), the “furin cleavage Z-score” value (15 min) was 0.909 (inactive) and the “furin cleavage Z-score” value (30 min) was determined as 1.17.

B41: FS-1940 (peptide)
chain: CARVPRDWDPAGNASASA
As to B41, the “furin cleavage Z-score” value by setting is: (7.5 min) -0.333 (inactive); (15 min) -0.446 (inactive); (30 min) 1.11.

B42: HC2006 (peptide)
chain: CAVMCCSMSYAGNASASA
Consider B42, for which the “furin cleavage Z-score” value by setting is: (7.5 min) 0.223 (inactive); (15 min) 0.521 (inactive); (30 min) 0.261 (inactive).
